The source of these data is PubChem BioAssay (NCI).

Test systems include EKVX NSCLC; SN12C renal; UO-31 renal; TK-10 renal; ACHN renal; CAKI-1 renal; A498 renal; CCRF-CEM leukemia; MOLT-4 leukemia.
What all share (experiment): NCI-60 one-dose screen, 48 h (100 = growth as untreated, 0 = no growth, -100 = all killed)
Holding throughout (conditions): 10 µM unless noted

The structures appear in SMILES notation. Compounds without any hit were thinned out: in the full panel of roughly 83,000, 20% have a hit.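 Plates (96-well) were seeded with cells, treated with compound at one concentration, and incubated for 48 hours before percent growth was determined.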 Unmarked numbers belong to inactive results. Active and inactive are the calls of the source. How the source made its calls: active means growth percent below 10; inactive means the rest.

Consider `CS(=O)(=O)c1ccc(-n2nc(C(=O)NCc3ccccc3)cc2-c2ccc(Cl)cc2)cc1`, for which the growth was 68% in the experiment on EKVX NSCLC; 80.8% in the experiment with SN12C renal; 56.5% in the experiment on UO-31 renal; 104% in the experiment on TK-10 renal; 91.3% in the experiment with ACHN renal; 76.1% in the experiment on CAKI-1 renal. The values for the growth in the experiment with A498 renal, in the experiment with CCRF-CEM leukemia and in the experiment with MOLT-4 leukemia were 124%, 58.6% and 59.4%, respectively.

In the case of `O=C(O)CC1S/C(=N/N=C/c2nc3ccccc3s2)NC1=O` (centres undefined), the growth in the experiment with EKVX NSCLC was 54.7%; in the experiment on SN12C renal, 101%; with UO-31 renal it was 52.7%; in the experiment on TK-10 renal it was 104%; with ACHN renal, 78.3%; in the experiment on CAKI-1 renal, 77.3%. The growth in the experiment with A498 renal is 155%; with CCRF-CEM leukemia, 93%; with MOLT-4 leukemia, 95.2%.

Consider `ClC(Cn1ncc2c(Nc3cccc(Br)c3)nc(SCCN3CCOCC3)nc21)c1ccc(Br)cc1` (centres undefined), for which the growth was 16.5% with EKVX NSCLC; 26.2% in the experiment on SN12C renal; -65.7% (active) in the experiment on UO-31 renal; 40.9% in the experiment on TK-10 renal; 7.98% (active) in the experiment with ACHN renal; -28% (active) in the experiment on CAKI-1 renal. Moreover, the results for the growth with A498 renal, in the experiment with CCRF-CEM leukemia and in the experiment with MOLT-4 leukemia were 31.7%, -6.03% (active) and -34.3% (active), respectively.

On to `CCOC(=O)c1ccc(NC(=S)NC(=O)c2ccc(NC(=O)C(C)C)cc2OC)cc1`, for which the growth in the experiment with EKVX NSCLC is 36.1%; in the experiment with SN12C renal, 73.8%; with UO-31 renal, 51.7%; in the experiment on TK-10 renal, 85.7%; in the experiment with ACHN renal, 64.6%; with CAKI-1 renal it was 53.7%. The results for the growth in the experiment with A498 renal, with CCRF-CEM leukemia and in the experiment with MOLT-4 leukemia were 86.7%, 9.79% (active) and -60.3% (active), respectively.

Turning to `Cn1cc(-c2cc(N)n3nc(-c4c[nH]c5ccccc45)cc3n2)c2cc(F)ccc21`, the growth in the experiment with EKVX NSCLC was 60.2%; in the experiment with SN12C renal, 47.1%; in the experiment with UO-31 renal, 59.7%; in the experiment on TK-10 renal it was 50.6%; in the experiment on ACHN renal, 31.7%; in the experiment on A498 renal, 99%. Further, the figures for the growth in the experiment on CCRF-CEM leukemia and in the experiment on MOLT-4 leukemia were -0.0318% (active) and 25.7%, respectively.

On to `O=C(CSc1nnc(-c2ccc(-c3nc4ccccc4[nH]3)cc2)o1)Nc1ccc(Br)cc1`, for which the growth was 27.1% in the experiment with EKVX NSCLC; 21.9% in the experiment on SN12C renal; 63.2% in the experiment on UO-31 renal; 56.7% in the experiment with TK-10 renal; -60.9% (active) with ACHN renal; 25.2% in the experiment on CAKI-1 renal. Moreover, the growth is 109% in the experiment on A498 renal, 23% with CCRF-CEM leukemia and 4.27% (active) with MOLT-4 leukemia.

In the case of `Cn1cc(-c2cc(N)n3nc(-c4c[nH]c5ccc(F)cc45)cc3n2)c2cc(Br)cnc21`, the growth in the experiment with EKVX NSCLC was 65.5%; in the experiment on SN12C renal it was 69.3%; with UO-31 renal it was 47.3%; in the experiment on TK-10 renal, 90.9%; with ACHN renal, 39.5%; with CAKI-1 renal it was 46%. Further, the growth was 109% with A498 renal, -42.9% (active) in the experiment with CCRF-CEM leukemia and -10.4% (active) in the experiment on MOLT-4 leukemia.

Regarding `CCCSc1nnc(-c2sc3nc4ccccc4n3c2C)o1`, the growth was 103% in the experiment with EKVX NSCLC; 105% with SN12C renal; 82.3% in the experiment with UO-31 renal; 124% in the experiment with TK-10 renal; 104% in the experiment with ACHN renal; 104% in the experiment with CAKI-1 renal. In addition, the growth is 110% in the experiment with A498 renal, 107% in the experiment with CCRF-CEM leukemia and 92.3% in the experiment with MOLT-4 leukemia.

Turning to `Nc1ccc(-c2ccc3ncnc(N4CCc5cc(F)c(Cl)cc54)c3c2)cn1`, the growth was -29.2% (active) with EKVX NSCLC; 19.2% in the experiment with SN12C renal; 3.05% (active) in the experiment with UO-31 renal; -7.15% (active) in the experiment with TK-10 renal; 8.96% (active) with ACHN renal; 5.25% (active) in the experiment on CAKI-1 renal. The growth with A498 renal was -13.2% (active); with CCRF-CEM leukemia, 10.6%; in the experiment with MOLT-4 leukemia, 1.81% (active).

Consider `COc1ccc(C(=O)C[n+]2cccc3c4ccccc4ccc32)cc1`, for which the growth was 43.2% in the experiment on EKVX NSCLC; 17.4% with SN12C renal; 56.5% in the experiment on UO-31 renal; 73.6% in the experiment with TK-10 renal; 79% in the experiment on ACHN renal; 79% with CAKI-1 renal. The growth in the experiment on A498 renal was 102%; in the experiment with CCRF-CEM leukemia, 52.5%; in the experiment on MOLT-4 leukemia, 32%.

For `COc1ccc(-c2nc3ccccc3n2CC(=O)N=Nc2c(O)[nH]c3ccc(OC)cc23)cc1`, the growth in the experiment with EKVX NSCLC is 77.8%; in the experiment with SN12C renal, 58.7%; in the experiment on UO-31 renal it was 68.5%; in the experiment on TK-10 renal it was 43.8%; with ACHN renal, 10.1%; with CAKI-1 renal it was -53.5% (active). Also, the growth in the experiment with A498 renal is 88.3%; in the experiment on CCRF-CEM leukemia, 62.9%; with MOLT-4 leukemia, 35.8%.

Take `N#Cc1c(NC(=O)N2CCOCC2)n(-c2ccc(OC(F)(F)F)cc2)c2cc(F)ccc12`: the growth was 90.1% with EKVX NSCLC; 93.5% with SN12C renal; 104% in the experiment with UO-31 renal; 113% with TK-10 renal; 93.2% in the experiment on ACHN renal; 88.9% in the experiment on CAKI-1 renal. The growth in the experiment with A498 renal was 177%; in the experiment with CCRF-CEM leukemia, 85.5%; with MOLT-4 leukemia it was 68.7%.

As for `CN(C)C(=O)c1cc(-c2ccc3ncnc(N4CCc5cc(F)c(Cl)cc54)c3c2)cnc1N`, the growth with EKVX NSCLC was -84.3% (active); in the experiment with SN12C renal it was -9.32% (active); with UO-31 renal it was -10.3% (active); with TK-10 renal it was -69.4% (active); in the experiment on ACHN renal, 2.02% (active); in the experiment on CAKI-1 renal, -76.5% (active). For the same compound, the growth in the experiment on A498 renal is -84.2% (active); in the experiment on CCRF-CEM leukemia, -20.5% (active); with MOLT-4 leukemia it was -38.3% (active).

In the case of `O=C1CCC(N2C(=O)c3cccc(NCCOCCOCCOCCC(=O)NCCCC(=O)NC(c4ccc5c(c4)OCO5)c4cc(Cl)c5cccnc5c4O)c3C2=O)C(=O)C1` (centres undefined), the growth in the experiment with EKVX NSCLC was 38.1%; in the experiment on SN12C renal, 26.9%; with UO-31 renal it was 64.5%; in the experiment with TK-10 renal, 95.2%; in the experiment with ACHN renal, 89.3%; in the experiment on CAKI-1 renal, 69.8%. The growth is 104% with A498 renal, -4.69% (active) in the experiment with CCRF-CEM leukemia and 8.18% (active) with MOLT-4 leukemia.

Regarding `COc1cc(/C=N/NC(=O)c2ccc(OCc3nc4ccc(C)cc4[nH]3)cc2)cc(OC)c1OC`, the growth with EKVX NSCLC was 72.4%; in the experiment with SN12C renal, 56.4%; in the experiment with UO-31 renal, 66.2%; in the experiment on TK-10 renal, 83.2%; in the experiment with ACHN renal it was 69.6%; in the experiment with CAKI-1 renal, 50.5%. The growth is 116% in the experiment with A498 renal, 7.65% (active) with CCRF-CEM leukemia and 4.5% (active) in the experiment on MOLT-4 leukemia.
